# Assay outcomes from PubChem.
# Pf apPOL block: Pf-apPOL DNA polymerase inhibition | inhibition, % at 10 µM | actives 0.25% (n = 210,000) | AID 1794808 | Recombinant Pf-apPOL, molecular beacon fluorescence, 1.5 h
# mHTT-CaM PPI inh: mHTT-calmodulin interaction abrogation; actives 3.6% (n = 190,000); AlphaScreen His-mHTT/GST-CaM binding, luminescence; P42858; inhibition, % at 15 µM;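 note: 0% = both proteins with DMSO and 100% = one protein alone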
# * = called active by the depositor; · = no result given. In the library only some 3.5% were active in any assay of this set; here they are far more common. Cut-off read from the data, not from the text of the source: active = inhibition above about 50%; inactive = the rest.
SMILES,Pf apPOL block,mHTT-CaM PPI inh
COc1ccc(-c2ccc(/C=C3\SC(=N)NC3=O)o2)c([N+](=O)[O-])c1,1.2,59.0*
COc1cc(OC)c(NC(=O)Cc2ccccc2OC)cc1Cl,-3.8,-5.7
N#CCSc1nc2ccccc2c2nc(CCc3c[nH]c4ccccc34)nn12,-5.3,46.0
Cc1cccc(C2=N/C(=C/c3ccc(N(C)C)cc3)C(=O)O2)c1,-4.6,-11.0
CCCN1CCn2cc(C(=O)N3CCN(c4ccc(Cl)cc4)CC3)nc2C1,-4.6,17.0
COc1ccc(CCC(=O)N2CCC(c3nc(-c4ccc(NC(C)=O)cc4)no3)CC2)cc1,-2.2,16.8
CCOc1cc(/C=C2\SC(=N)N(c3nonc3N)C2=O)ccc1O,51.8*,16.0
Cc1ccc2nc(NC(=O)C(C)C)sc2c1,0.5,-3.7
COc1ccc(NC(=O)c2ccnc(N3CCNC(c4ccccc4)C3)c2)cc1 (stereo unspecified),6.3,26.4
O=c1[nH]c(CNC2CC2)nc2sc3c(c12)CCN(Cc1ccccc1)C3,2.6,28.4
Cc1ccc(C2C(C#N)=C(N)OC3=C2C(=O)CCC3)o1 (stereo unspecified),-1.1,1.1
CN(C)C=C1C(=O)NN=C1c1ccccc1,0.7,·
O=c1nc(/C=C/c2cccn2-c2ccc([N+](=O)[O-])cc2)cc(C(F)(F)F)[nH]1,-1.4,8.0
O=[N+]([O-])c1ccc(N2CCN(CCO)CC2)c2ncccc12,-1.4,5.0
COc1ccc(CN2CCc3cc(OC)c(OC)cc3C2)cc1OC,7.1,-1.9
CCCCC(=O)NC(c1ccco1)c1cc(Cl)c2cccnc2c1O (stereo unspecified),-0.8,66.0*
Cc1sc2c(=O)n(C(C)C)cnc2c1C(=O)NCc1cccc(Cl)c1,1.3,-1.3
Cc1cc(C)nc(Nc2nc(C(=O)NCCOc3ccc(F)cc3)cs2)n1,-38.5,91.4*
O=C(NCCc1c[nH]c2ccccc12)c1cc2nc(-c3ccco3)cc(C(F)(F)Cl)n2n1,-2.3,76.0*
O=C(c1cnccn1)N1CCCn2nc(-c3cccs3)cc2C1,-0.9,-3.8
CN1CCC(N(CC2CCOC2)S(=O)(=O)c2cccs2)CC1 (stereo unspecified),-10.0,-3.4
Cc1ccc(C(=O)c2ccccc2C(=O)NCCn2cnc(-c3ccccc3)cc2=O)cc1,-9.8,29.1
COc1cccc(-n2nc(C(=O)NCc3cccnc3)c3ccccc3c2=O)c1,-6.7,-4.0
CCC(=O)N1CCCN(C2=NS(=O)(=O)C(c3ccccc3)=C2C)CC1,-3.7,-7.0
COc1cccc(NC(=O)C2CCCN(c3nccc(C)n3)C2)c1 (stereo unspecified),-1.5,-10.4
SMILES,Pf apPOL block,mHTT-CaM PPI inh
Cc1cc(C(=O)N(CCN(C)C)c2nc3c(Cl)cccc3s2)no1,0.9,-15.5
O=C(NC1CCCCC1)C1c2ccccc2C(=O)N1C1CCCCC1 (stereo unspecified),-3.5,9.0
CCN(CC)c1ccc(NC(=O)c2ccc(OC)cc2OC)cc1,0.1,66.9*
CC(=O)NC(c1ccc(Cl)cc1)c1cc([N+](=O)[O-])c2cccnc2c1O (stereo unspecified),-46.6,100.0*
C[N+]1(CC(O)COc2ccc(C34CC5CC(CC(C5)C3)C4)cc2)CCCCCC1 (stereo unspecified),-4.5,90.8*
CC1(C)CC(=O)C2=C(C1)N(c1ccc(F)cc1)C(N)=C(C#N)C2c1cc(Br)cs1 (stereo unspecified),-4.1,81.0*
COc1ccccc1/C=C1/SC(=Nc2ccccc2Cl)NC1=O,-1.9,20.0
COC(=O)c1ccc(C=C2Oc3c(ccc(O)c3CN3CCCC3)C2=O)cc1,-5.7,12.7
Cc1noc(-c2cccc(F)c2)c1C(=O)NCc1cc(F)cc(F)c1,0.9,-6.7
O=C1CC(c2cccs2)CC(O)=C1C=NCCN1CCNCC1 (stereo unspecified),9.6,0.0
Oc1ccc(Br)cc1C=Nc1cc(C(F)(F)F)ccc1Cl,3.0,·
COc1ccccc1CN1COc2ccc3c(c2C1)OC(=Cc1cc(OC)c(OC)c(OC)c1)C3=O,-17.2,8.0
CCCCC(=O)NC(c1ccc(OC)cc1)c1cc(Cl)c2cccnc2c1O (stereo unspecified),9.6,26.0
O=C(NC1CC2CC1N(C(=O)Nc1cc(F)cc(F)c1)C2)c1cccnc1 (stereo unspecified),-4.3,-2.2
COc1ccc(C2C(C#N)=C(N)Oc3n[nH]c(-c4ccccn4)c32)c(OC)c1OC (stereo unspecified),-3.1,34.0
CN(C)C1CN(C(=O)CCc2ccccc2)CCC1(O)c1ccccc1 (stereo unspecified),-4.0,-5.4
CCc1nc(-c2ccc(C(=O)N3CCN(c4ccccc4)CC3)cc2)cs1,-3.2,10.3
Cc1ccccc1/C=C1\N=C(c2ccc(C)c([N+](=O)[O-])c2)OC1=O,1.8,55.0*
Cc1cc(C)n2nc(SCC(=O)Nc3ccc(C)c(Cl)c3)nc2n1,-8.6,51.0*
O=C(CSc1nnc(-c2ccco2)c(-c2ccco2)n1)Nc1ccc(Cl)cc1Cl,-4.3,85.0*
COc1ccc(OC)c(C=C2Oc3c(ccc4c3CN(Cc3ccncc3)CO4)C2=O)c1,-4.6,15.6
O=[N+]([O-])c1ccc(S(=O)(=O)N2CC3C4C=CC(C4)C3C2)cc1 (stereo unspecified),8.0,4.0
COc1ccccc1C(=O)N1CCN(C2=NN=C(c3ccccc3)CS2)CC1,0.7,78.9*
Clc1ccc(OC2=C(c3ccccc3)N3CCN=C3S2)cc1,-0.4,60.0*
Cc1ccc2sc(N(CCCn3ccnc3)C(=O)c3ccc4c(c3)OCCO4)nc2c1C,-5.7,58.4*
SMILES,Pf apPOL block,mHTT-CaM PPI inh
O=S(=O)(Nc1ccc(S(=O)(=O)Nc2ccc(Cl)cc2Cl)cc1)c1ccccc1,4.7,-0.8
O=C1NC(=O)[C@H]2[C@@H]1[C@@H](C(=O)c1ccccc1)N1c3ccccc3C=C[C@H]21,·,58.4*
COCCCNC(=O)c1cc2n(n1)CCCN(Cc1ccc(F)cc1)C2=O,14.8,0.1
CCN1c2cc(C)ccc2-n2cccc2C12CCN(C(=O)NCc1ccco1)CC2,-4.5,84.3*
CN(C(=O)c1ccc(Cn2cc([N+](=O)[O-])cn2)o1)C12CC3CC(CC(C3)C1)C2,8.9,14.0
O=C1CCC[C@H]2C[C@H](NCc3ccc(F)cc3)CC[C@]23CCCN13,-6.8,-5.5
OC(CN1CCN(c2ccc(Cl)cc2)CC1)c1ccc2c(c1)CCN2 (stereo unspecified),-5.9,0.3
CN(C)c1ccc(C=Cc2ccc3ccccc3[n+]2C)cc1,2.4,·
CC/C(=C/c1ccccc1)c1cccc2[nH]c3c(OC)cccc3c12,-4.7,53.6*
CCN(CC)C(=O)CN1C(=O)C(=O)c2ccccc21,4.3,0.3
O=[N+]([O-])c1cc(C(F)(F)F)ccc1Sc1ccccc1,-4.4,55.0*
COc1cccc(C2N(c3ccc(Cl)c(Cl)c3)C(=O)C3CCCN32)c1 (stereo unspecified),-4.4,98.7*
O=[N+]([O-])c1ccc(N2CCc3ccccc32)c([N+](=O)[O-])c1,1.6,56.0*
O=C(c1cccs1)N1CCCC(OCc2ccc(C(F)(F)F)cc2)C1 (stereo unspecified),-1.7,50.6*
CSc1nnc(-c2ccco2)c(-c2ccco2)n1,-4.6,31.0
C=CCNC(=O)C1CCC(Cn2c(=O)[nH]c3ccsc3c2=O)CC1 (stereo unspecified),-3.1,-1.0
O=C1OC(c2ccco2)=N/C1=C/c1cccc(Cl)c1Cl,-3.0,0.0
O=C(Nc1ccc(Oc2ccc(OC(F)(F)F)cc2)cc1)c1ccco1,-8.3,·
COc1ccc(N2C(=O)C(C)SC23CCCCC3)cc1 (stereo unspecified),0.8,-6.0
O=[N+]([O-])c1ccc(-c2nnc(-c3ccco3)o2)cc1,1.6,6.3
